Screening results as filed in PubChem BioAssay.
Hits are enriched below; roughly 2.5% of the tested compounds scored in any of these assays.
Cruzain inh Det: cruzain (T. cruzi) inhibition with detergent; P25779; purified cruzain, Z-FR-AMC fluorescence, 0.01% Triton; Potency, µM, for inactives: max response, negative = inhibition, hits mostly inhibitors; 200,000 tested, 0.43% active;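 note: plate controls were neutral wells for no effect and buffer without enzyme for full effect; nearly all actives have a fitted effect of over 40% in size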
Target sequence (P25779 123-467 limits assumed): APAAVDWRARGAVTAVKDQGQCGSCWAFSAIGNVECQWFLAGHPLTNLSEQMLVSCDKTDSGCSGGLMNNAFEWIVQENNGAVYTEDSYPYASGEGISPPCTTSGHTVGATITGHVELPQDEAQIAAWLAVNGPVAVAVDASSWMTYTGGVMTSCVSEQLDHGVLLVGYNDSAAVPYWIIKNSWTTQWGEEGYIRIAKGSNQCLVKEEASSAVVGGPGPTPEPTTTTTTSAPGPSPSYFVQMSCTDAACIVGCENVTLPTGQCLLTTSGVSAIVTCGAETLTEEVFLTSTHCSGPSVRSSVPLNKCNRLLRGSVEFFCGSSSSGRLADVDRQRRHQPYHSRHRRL
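Compounds were screened in titration against cruzain (1.5 nM) with 0.01% Triton X-100 to counter colloidal aggregation. Activity was the AMC fluorescence increase over 60 s after adding 2 uM Z-FR-AMC at pH 5.5.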
Cruzain inh noDet: inhibitors of Trypanosoma cruzi cruzain without detergent; Potency, µM, for the others: max response, negative = inhibition, usual class: inhibitors; AID 1476; purified cruzain, Z-FR-AMC fluorescence, no detergent; P25779; 200,000 tested, 2.3% active;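 note: plate controls were enzyme without inhibitor for no effect and buffer without enzyme for full effect; nearly all actives have a fitted effect of over 40% in size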
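Detergent-free condition (0.00005% Triton X-100) in acetate buffer pH 5.5 with DTT. 1.5 nM enzyme and compound were pre-mixed 15 min, then 2 uM Z-FR-AMC substrate added; reaction progress from fluorescence change between first and third reads (60 s).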
* marks the source's active call; other numbers are inactive results. Calls come from the whole dose curve; as a rule, active = well fitted curve in the direction sought with a large enough effect; inconclusive = small, poorly fitted or top-dose-only effect, or another doubt; inactive = no such curve, though single readings can be large; an effect the other way counts as inactive or inconclusive. Potency is the fitted concentration of half-maximal effect.

Results for O=C(CSc1nc2ccccc2[nH]1)Nc1ccc(F)c(F)c1 ?
Cruzain inh Det: -29%; Cruzain inh noDet: 25µM*

Results for CC(=O)Nc1c(C(=O)Nc2cccc(C)c2)nnn1-c1ccc(C)cc1 ?
Cruzain inh Det: -9%; Cruzain inh noDet: inconclusive

Results for COc1cccc(N(C(=O)c2ccco2)c2nc(-c3sc(NC(=O)c4ccco4)nc3C)cs2)c1 ?
Cruzain inh Det: -3%; Cruzain inh noDet: inconclusive

How did COc1ccc(NC(=O)C2C3CCC4C(CCC32)C4(Cl)Cl)cc1 (centres undefined) do in these assays?
Cruzain inh Det: 3%; Cruzain inh noDet: 25µM*

Results for O=C(N/N=C/c1cn(-c2ccccc2)nc1-c1cc2ccccc2o1)c1ccncc1 ?
Cruzain inh Det: -11%; Cruzain inh noDet: 24%

Results for Cc1nc2nc(NC(=O)c3ccc(Cl)cc3)[nH]n2c(=O)c1Cc1ccccc1 ?
Cruzain inh Det: 3%; Cruzain inh noDet: 9%

Results for Cc1ccc(CN2C(=O)C3CCCN3c3ccc(C#N)cc32)cc1 (centres undefined) ?
Cruzain inh Det: 0%; Cruzain inh noDet: 10µM*

Results for NC(=O)c1cc(-c2ccccc2)nc(Oc2ccccc2)n1 ?
Cruzain inh Det: -3%; Cruzain inh noDet: -14%

Results for Clc1ccc2[nH]c3c(NCCN4CCOCC4)ncnc3c2c1 ?
Cruzain inh Det: 14µM*; Cruzain inh noDet: 16µM*

What do the screens show for `CCC(Oc1ccccc1)C(=O)N1CCN(Cc2cc(=O)n3nc(-c4cccc(C)c4)sc3n2)CC1` (centres undefined)?
Cruzain inh Det: -5%; Cruzain inh noDet: inconclusive

How did Cc1cccc2cc(COC(=O)C3CCCO3)c(=O)[nH]c12 (centres undefined) do in these assays?
Cruzain inh Det: -1%; Cruzain inh noDet: 1.6µM*

Results for O=C(/C=C/c1cccnc1)c1ccc(NC(=O)c2cccc(Br)c2)cc1 ?
Cruzain inh Det: -11%; Cruzain inh noDet: 25µM*

What do the screens show for `Cc1cc(C)cc(-n2ccnc2SCC(=O)Nc2cccc3ccccc23)c1`?
Cruzain inh Det: -6%; Cruzain inh noDet: 7%

How did Cc1ccc(OCc2nnc(SCC(=O)Nc3ccccc3C(C)C)o2)cc1 do in these assays?
Cruzain inh Det: -5%; Cruzain inh noDet: -6%

How did Cc1cccc(C2=NN(c3ccccc3)[C@H](CO)[C@H]2c2ccc(F)cc2)c1 do in these assays?
Cruzain inh Det: -13%; Cruzain inh noDet: inconclusive

How did CCOc1ccccc1CNC(=O)c1cccc(NC(=O)c2nsc3ccccc23)c1 do in these assays?
Cruzain inh Det: -2%; Cruzain inh noDet: inconclusive

Results for O=c1c2ccccc2nc(SCc2ccc([N+](=O)[O-])cc2)n1-c1ccc(Cl)cc1 ?
Cruzain inh Det: -2%; Cruzain inh noDet: 13µM*

What do the screens show for `O=[N+]([O-])c1ccccc1S(=O)(=O)NCCC1=CCCCC1`?
Cruzain inh Det: 0%; Cruzain inh noDet: -2%

How did O=C1CC(c2ccc(F)cc2)Cc2nc(N3CCc4ccccc43)ncc21 (centres undefined) do in these assays?
Cruzain inh Det: -2%; Cruzain inh noDet: inconclusive

Results for O=C(NCc1ccco1)c1ccc2c(c1)N(Cc1ccc(Cl)cc1)C(=O)c1ccccc1S2 ?
Cruzain inh Det: 1%; Cruzain inh noDet: inconclusive

Results for CC(C)c1ccccc1NC(=O)COc1ccc(C(=O)NCCc2ccccc2)cc1 ?
Cruzain inh Det: 0%; Cruzain inh noDet: inconclusive

Results for COc1cc(/C=C2/C(=N)N3C=CSC3=NC2=O)ccc1OCCCOc1c(C)cccc1C ?
Cruzain inh Det: -1%; Cruzain inh noDet: -8%

How did CC1=CC(C)(C)Nc2ccc(OC(=O)CCN3C(=O)c4ccccc4C3=O)cc21 do in these assays?
Cruzain inh Det: -14%; Cruzain inh noDet: 9%

What do the screens show for `Cc1ccc(NC(=O)Cn2c(=O)n(Cc3nc(-c4ccccc4)no3)c(=O)c3cc4c(cc32)OCO4)cc1C`?
Cruzain inh Det: -2%; Cruzain inh noDet: 10µM*

Results for CC(=O)CSCc1ccccn1 ?
Cruzain inh Det: -1%; Cruzain inh noDet: -8%

What do the screens show for `Cc1ccccc1OCCn1c(CCNC(=O)C(C)C)nc2ccccc21`?
Cruzain inh Det: -4%; Cruzain inh noDet: 1%

What do the screens show for `Cc1c2cnn(-c3ccccc3)c(=O)c2c(C)n1CCCC(=O)Nc1ccc(F)cc1F`?
Cruzain inh Det: -5%; Cruzain inh noDet: 4%

What do the screens show for `CCSc1n[nH]c2nc3c(c(=O)n12)C1(CCCC1)Cc1ccccc1-3`?
Cruzain inh Det: 2%; Cruzain inh noDet: inconclusive

Results for COc1ccc(/C=C/C(=O)NC(=S)Nc2cc3oc4ccccc4c3cc2OC)cc1 ?
Cruzain inh Det: 1%; Cruzain inh noDet: 2.5µM*

Results for COc1ccc(-c2cc(-c3ccccc3)nc(SCC(=O)Nc3ccccc3F)c2C#N)cc1 ?
Cruzain inh Det: 1%; Cruzain inh noDet: -6%
